Data from PubChem BioAssay (Tox21).
Inconclusive results are not listed. The source holds several records for some structures; these can differ, active in one and inactive in another. Activity calls are given as the source filed them. Unless noted, calls come from the whole dose curve; as a rule, active = well fitted curve in the direction sought with a large enough effect in the repeat runs; inconclusive = weak or mixed curves; inactive = no such curve, though single readings can be large; an effect the other way counts as inactive or inconclusive.

Columns and labels:
[1] = qHTS assay for small molecule agonists of the p53 signaling pathway (AID 651631; calls by dose curve; note: nearly all actives have a fitted effect of over 15% in size; note: potency is the fitted concentration of half-maximal effect)
How it was run: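 HCT-116 p53RE-bla reporter line, 16 h compound treatment at 37 °C, then fluorescence after 2 h with B/G FRET substrate.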

[2] = qHTS assay for small molecules that induce genotoxicity in human embryonic kidney cells expressing luciferase-tagged ATAD5 (AID 651632); note: nearly all actives have a fitted effect of over 15% in size
How it was run: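 Genotoxicity read-out via ATAD5-luciferase: HEK293T cells, 16 hr compound incubation at 37C, Amplite detection.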

[3] = qHTS assay for small molecule agonists of the p53 signaling pathway - cell viability (AID 651633; calls by dose curve;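 note: p53RE-bla HCT reporter cells with a stable beta-lactamase p53 reporter; nearly all actives have a fitted effect of over 30% in size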)
How it was run: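 p53RE-bla cells were treated with compound for 16 hours at 37 C. Cytotoxicity was then measured as CellTiter-Glo luminescence after 30 min at room temperature.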

[4] = qHTS assay for small molecules that induce genotoxicity in human embryonic kidney cells expressing luciferase-tagged ATAD5 - cell viability (AID 651634; calls by dose curve; note: nearly all actives have a fitted effect of over 25% in size)
How it was run: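 Live-cell protease activity (CellTiter-Fluor, fluorescence) indicates viability. HEK293T cells with luciferase-tagged ATAD5; 15.5 hr compound treatment at 37C.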

[5] = qHTS assay for small molecule disruptors of the mitochondrial membrane potential - cell viability (AID 720634; calls by dose curve;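 note: human HepG2 liver cancer cells; nearly all actives have a fitted effect of over 20% in size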)
How it was run: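 Human hepatoma HepG2 cells were treated for 1 hr with test chemicals, then given m-MPI dye and CellTiter-Glo. Cell viability reflects luminescence proportional to cellular ATP.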

[6] = qHTS assay for small molecule disruptors of the mitochondrial membrane potential (AID 720635); note: potency is the fitted concentration of half-maximal effect
How it was run: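 HepG2 cells exposed to compound 1 hr at 37C, then Mito-MPS dye 30 min. Ratio read of aggregate (540/590 nm) versus monomer (490/535 nm) fluorescence.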

[7] = qHTS assay to test for compound auto fluorescence at 590 nm (red) in HepG2 cells (AID 720674)
How it was run: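 Seeding: 2,000 HepG2 cells/well, MEM/10% FBS, overnight 37 C. Dosing: compound vs DMSO. Incubation: 1 hr, 37 C, 5% CO2. Read: fluorescence 540 ex/590 em, Rose Bengal sodium as red reference.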

[8] = qHTS assay to test for compound auto fluorescence at 535 nm (green) in HepG2 cells (AID 720675)
[9] = qHTS assay to test for compound auto fluorescence at 460 nm (blue) in HEK293 cells (AID 720678)
How it was run: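 Triamterene serves as the blue fluorophore standard. Compound signal at 405/460 nm is read in HEK293 wells (2,000 cells, 10% dialyzed FBS) after overnight treatment at 37C.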

[10] = qHTS assay to test for compound auto fluorescence at 590 nm (red) in HEK293 cells (AID 720679)
How it was run: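 We plated HEK293 cells in 10% dialyzed FBS medium, let them adhere for 4-5 hr, then added 23 nL compound. Overnight at 37C and 5% CO2 preceded fluorescence measurement at 540/590nm.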

[11] = qHTS assay to test for compound auto fluorescence at 535 nm (green) in HEK293 cells (AID 720680)
[12] = qHTS assay to test for compound auto fluorescence at 460 nm (blue) in HEK293 cell free culture (AID 720681)
How it was run: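 Compounds were added to cell-free DMEM with 10% FBS and fluorescence read directly. The blue channel used 405 nm excitation and 460 nm emission, with triamterene as the reference fluorophore.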

[13] = qHTS assay to test for compound auto fluorescence at 535 nm (green) in HEK293 cell free culture (AID 720682)
How it was run: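 Steps: dispense DMEM/10% FBS into empty wells; pin in compound or DMSO; measure fluorescence at 485/535 nm. Values are fluorescein equivalents.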

[14] = qHTS assay to test for compound auto fluorescence at 590 nm (red) in HEK293 cell free culture (AID 720683)
How it was run: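 Cell-free wells of DMEM with 10% FBS received compound, and intrinsic fluorescence was read at excitation/emission 540/590 nm. Values expressed as equivalence to Rose Bengal sodium.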

[15] = qHTS assay to test for compound auto fluorescence at 590 nm (red) in HepG2 cell free culture (AID 720684)
How it was run: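 Compound was pinned into wells holding MEM with 10% FBS and no cells, and red fluorescence was read at Ex/Em 540/590 nm. Signal is expressed as auto fluorescence equivalency relative to Rose Bengal sodium.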

[16] = qHTS assay to test for compound auto fluorescence at 460 nm (blue) in HepG2 cell free culture (AID 720685)
How it was run: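 Compound (23 nL) or DMSO pinned into cell-free MEM with 10% FBS; blue fluorescence read at 405/460 nm excitation/emission, expressed as auto-fluorescence equivalency to triamterene.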

[17] = qHTS assay to test for compound auto fluorescence at 535 nm (green) in HepG2 cell free culture (AID 720686)
[18] = qHTS assay to test for compound auto fluorescence at 460 nm (blue) in HepG2 cells (AID 720687)
How it was run: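 HepG2 cells in MEM with 10% FBS, attached overnight at 37 C, were exposed to compound or DMSO for 1 hr at 37 C, 5% CO2. Blue fluorescence was read at 405/460 nm, with triamterene as reference fluorophore.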

[19] = biological target: Glucocorticoid receptor (Homo sapiens) (UniProt P04150); assay: qHTS assay to identify small molecule agonists of the glucocorticoid receptor (GR) signaling pathway (AID 720691; active = well fitted activation curve with a large enough effect in the signal ratio in the repeat runs, not every such curve was filed as active; the % refers to the signal ratio; note: potency is the fitted concentration of half-maximal effect); details: GR-bla HeLa, beta-lactamase reporter ratio, 18 h; activation: at 62.4 µM (top of the series)
Sequence of Glucocorticoid receptor (Homo sapiens) (P04150 whole entry, looked up): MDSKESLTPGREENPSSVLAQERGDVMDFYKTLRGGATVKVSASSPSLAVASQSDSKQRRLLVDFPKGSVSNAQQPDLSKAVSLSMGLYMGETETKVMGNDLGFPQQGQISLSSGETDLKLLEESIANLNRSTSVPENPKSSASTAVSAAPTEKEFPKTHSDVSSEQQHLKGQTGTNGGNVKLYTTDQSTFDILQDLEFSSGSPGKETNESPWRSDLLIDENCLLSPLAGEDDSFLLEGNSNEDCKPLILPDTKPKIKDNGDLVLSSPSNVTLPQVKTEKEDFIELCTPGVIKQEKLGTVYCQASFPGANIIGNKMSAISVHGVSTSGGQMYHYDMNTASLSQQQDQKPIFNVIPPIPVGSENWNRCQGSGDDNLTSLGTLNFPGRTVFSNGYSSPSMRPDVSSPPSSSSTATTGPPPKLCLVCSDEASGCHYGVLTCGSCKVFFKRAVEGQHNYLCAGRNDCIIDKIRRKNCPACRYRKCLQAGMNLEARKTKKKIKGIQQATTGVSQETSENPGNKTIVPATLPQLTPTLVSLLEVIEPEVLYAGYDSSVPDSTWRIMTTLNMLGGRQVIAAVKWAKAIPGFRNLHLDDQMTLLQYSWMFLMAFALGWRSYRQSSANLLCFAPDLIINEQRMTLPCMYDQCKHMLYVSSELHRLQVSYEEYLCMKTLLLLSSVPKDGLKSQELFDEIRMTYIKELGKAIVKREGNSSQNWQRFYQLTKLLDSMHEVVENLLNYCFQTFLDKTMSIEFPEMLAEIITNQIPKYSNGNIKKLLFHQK
How it was run: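 Beta-lactamase reporter activity, read as fluorescence intensity, was measured in GR-bla HeLa cells exposed to compounds for 18 h at 37 C and then loaded with LiveBLAzer B/G FRET substrate for 2 h at room temperature.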

[20] = biological target: Glucocorticoid receptor (Homo sapiens) (UniProt P04150); assay: qHTS assay to identify small molecule antagonists of the glucocorticoid receptor (GR) signaling pathway (AID 720692; active = well fitted inhibition curve with a large enough effect in the signal ratio in the repeat runs, not every such curve was filed as active; the % refers to the signal ratio)
How it was run: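 Fluorescence from cleaved LiveBLAzer B/G FRET substrate reports GRE-driven beta-lactamase in HeLa cells; compounds are tested against 5 nM dexamethasone (final) over 18 h at 37 C, substrate incubation 2 h at room temperature.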

Measured: Potency

Cc1onc(-c2ccccc2)c1C(=O)N[C@@H]1C(=O)N2[C@@H]1SC(C)(C)[C@@H]2C(=O)O
inactive: all assays above

CNC[C@@H]1CC[C@@H](N)[C@@H](O[C@H]2[C@H](O)[C@@H](O[C@H]3OC[C@](C)(O)[C@H](NC)[C@H]3O)[C@H](N)C[C@@H]2N)O1
not listed: [10] | [15] | [19] | [20]
inactive: all other assays above

CO[C@@H]1[C@@H](O[C@@H]2O[C@H](C)[C@@H](O[C@H]3C[C@@](C)(O)[C@@H](OC(=O)CC(C)C)[C@H](C)O3)[C@H](N(C)C)[C@H]2O)[C@@H](CC=O)C[C@@H](C)[C@@H](O)/C=C/C=C/C[C@@H](C)OC(=O)C[C@H]1O
4.25 µM (active) and inactive: [19]
not listed: [15]
inactive: all other assays above

Cc1c(N)nc(C(CC(N)=O)NCC(N)C(N)=O)nc1C(=O)NC(C(=O)NC(C)C(O)C(C)C(=O)NC(C(=O)NCCc1nc(-c2nc(C(=O)NCCCN[C@@H](C)c3ccccc3)cs2)cs1)C(C)O)C(O[C@@H]1O[C@@H](CO)[C@@H](O)[C@H](O)[C@@H]1O[C@H]1O[C@H](CO)[C@@H](O)[C@H](OC(N)=O)[C@@H]1O)c1cnc[nH]1 (stereo partly drawn)
active: [1] 0.15 µM
not listed: [14]
inactive: all other assays above

CCCC(CCC)C(N)=O
not listed: [14] | [20]
inactive: all other assays above

O=S(O)CNc1ccc(S(=O)(=O)c2ccc(NCS(=O)O)cc2)cc1
not listed: [16] | [19] | [20]
inactive: all other assays above

CCOC(=O)[C@H](CCc1ccccc1)N[C@H]1CCCN2CCC[C@@H](C(=O)O)N2C1=O
not listed: [10]
inactive: all other assays above

O=C(O)c1ccc(OCCn2ccnc2)cc1
inactive: all assays above

COc1ccc(C(=O)Nc2ccccc2CCC2CCCCN2C)cc1 (stereo not drawn)
not listed: [14] | [18]
inactive: all other assays above

N[C@@H](C(=O)N[C@@H]1C(=O)N2C(C(=O)O)=C(CSc3cn[nH]n3)CS[C@H]12)c1ccc(O)cc1
not listed: [14]
inactive: all other assays above

CS(=O)(=O)OCCCNCCCOS(C)(=O)=O
not listed: [14]
inactive: all other assays above

O=C[C@H](O)[C@@H](O)[C@H](O[C@H]1O[C@H](CO)[C@@H](O[C@H]2O[C@H](CO)[C@@H](O)[C@H](O)[C@H]2O)[C@H](O)[C@H]1O)[C@H](O)CO
not listed: [18] | [20]
inactive: all other assays above

CCCCCCCCCCCCCCCC(=O)OC[C@@H](NC(=O)C(Cl)Cl)[C@H](O)c1ccc([N+](=O)[O-])cc1
active: [6] 33.5 µM
not listed: [15] | [16] | [19] | [20]
inactive: all other assays above
